GSIS activator: primary screen for activators of insulin secretion dependent on glucose, INS-1E cells, GLuc reporter luminescence. actives 0.61% (n = 370,000). activation, % at 16.6 µM. INS-1E GLuc reporter insulin secretion, 2-3 h;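 active = lowest replicate activation of at least 40%, so every replicate reaches that level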;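 also: 0% = median of neutral control wells and 100% = median of IBMX positive control wells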
MITF TRPM1 HTS: activators of MITF-driven TRPM1 promoter activity in SK-MEL-5 cells | actives 0.75% (n = 300,000) | SK-MEL-5 TRPM1-promoter luciferase, 24 h; % of positive control, neutral wells = 0 | activation, % at 12.5 µM;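 active = mean activation of at least 80% with every replicate also reaching 80%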;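 also: 0% = neutral control wells and 100% = parthenolide positive control wells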
CFTR F508del cor: correctors of CFTR F508del function in bronchial epithelial cells; CFBE cells, YFP halide quenching; stimulated with forskolin plus potentiator P3; % fluorescence drop versus neutral controls; activity (quench increase), % at 7.58 µM; actives 0.36% (n = 350,000);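 active = mean added fluorescence quench of at least 8% versus neutral control, with both replicates also reaching 8%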;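 also: cells transiently co-express mutant CFTR-F508del with the halide-sensitive YFP; corrector assay measuring rescue of mutant channel to the surface after 24 h compound exposure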
Wnt bcat act: activators of Wnt/beta-catenin signaling; Wnt/beta-catenin reporter cell assay, activator, plate reader; activation, % at 9.35 µM; actives 1.2% (n = 300,000); AID 743398; in the data active = activation above about 30%, passing the limit was not always enough;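 also: 0% = neutral control wells and 100% = positive control wells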
Env fusion inh: HIV envelope-mediated fusion inhibition; HeLa-JRFL Env/CEM21 cell fusion, luciferase; inhibition, % at 12.3 µM; actives 1.1% (n = 360,000); AID 651610;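 active = mean replicate inhibition score of at least 50 and every replicate individually at or above 50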;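 also: 0% = plate neutral controls and 100% = maraviroc near 300 nM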
* = called active by the depositor; u = inconclusive; x = no result given; [ ] = remark or other dose. Compounds with a hit are over-represented: about 2.7% of the library has one in this group of screens.

SMILES	GSIS activator	MITF TRPM1 HTS	CFTR F508del cor	Wnt bcat act	Env fusion inh
C[C@@H]1CN([C@H](C)CO)C(=O)c2cc(C#CC3(O)CCCC3)cnc2O[C@@H]1CN(C)Cc1ccccc1	25	x	0	x	-6[16.7 µM]
C[C@@H]1CN([C@H](C)CO)S(=O)(=O)c2ccc(C#CCN(C)C)cc2O[C@H]1CN(C)C(=O)C1CCC1	3	x	-1	x	-7[16.7 µM]
Cc1cc(S(=O)(=O)c2ccc([N+](=O)[O-])cn2)ccc1Br	15	-89	2	0	-90
NC(=O)c1cc2cc(Cl)ccc2o/c1=N/NC(=O)c1cccs1	43*	21	0	13	-22
CC(C)Nc1nc(NC(C)(C)C)nc(Oc2ccc(=O)n(C)n2)n1	41*	-3	2	1	-8
COc1ccccc1CNC(=O)C[C@@H]1C[C@@H]2c3cc(NS(=O)(=O)c4ccc(F)cc4)ccc3O[C@@H]2[C@H](CO)O1	-20	x	5	x	15[16.7 µM]
Cc1nc2nc(-c3ccc(F)cc3)cn2nc1C	24	18	1	22	0
CCOC(=O)C1=C(C)Nc2ccc(C)cc2S1	x	-8	x	12	-110
COc1ccc(C(=O)N2C[C@@H]3[C@H](c4ccccc42)[C@@H](CO)N3C(=O)c2cccc(F)c2)cc1	8	x	-3	x	x
Nc1ccn([C@@H]2O[C@H](C(=O)NCc3ccc4c(c3)OCO4)[C@@H](O)[C@H]2O)c(=O)n1	20	x	1	2	77*
CCNC(=O)[C@H]1[C@H](CO)[C@H]2Cn3c(ccc(/C=C/c4ccccc4)c3=O)[C@H]2N1C(C)=O	3	x	-3	x	x
O=c1c2ccccc2oc2cc(C#Cc3ccccn3)ccc12	-7	25	-2	34*	-350
C/C(=N/N=C/c1ccccc1O)c1ccccc1O	4	56	1	44*	-67
OCCCNc1nc(-c2ccccc2)c2cc(Br)ccc2n1	55*	1	0	-2	26
CC(C)(C)C(=O)COC(=O)c1cccc(NC(=O)c2ccco2)c1	x	49	x	0	-48
Cc1nn(-c2ccccc2)c(C)c1C(=O)OCC(=O)Nc1ccccc1C(F)(F)F	17	28	3	13	x
COc1ccc(-n2c(SCC(=O)Nc3ccc(C(=O)O)cc3)nnc2-c2cccs2)cc1	x	x	x	-3	-62
COc1ccc(NC(=O)CN(C)C(=O)CN2C(=O)c3ccc([N+](=O)[O-])cc3C2=O)cc1	6	-3	1	6	-9
CC(C)NC(=O)N(C)C[C@@H]1Oc2cc(C#C[C@H](C)O)ccc2S(=O)(=O)N([C@H](C)CO)C[C@H]1C	7	x	-2	x	x
CCc1ccc(NC(=O)c2cc(C(C)C)on2)cc1	-3	78	x	x	-228
CCNC(=O)C[C@@H]1CC[C@@H]2[C@H](COc3ccc(NC(=O)Nc4ccccc4Cl)cc3C(=O)N2C)O1	1	x	1	x	x
COc1ccc(S(=O)(=O)Nc2ccc3c(c2)C(=O)N([C@@H](C)CO)C[C@H](C)[C@H](CN(C)C(=O)NC(C)C)OCCCC[C@@H](C)O3)cc1	-14	x	-3	x	68*[16.7 µM]
CN(C)S(=O)(=O)c1ccc(N2CCCC2)c(C(=O)NCCc2ccc(F)cc2)c1	14	-11	0	1	75*
CC(C)CC(=O)Nc1nnc(SCC(=O)NC2CCCC2)s1	121*	x	0	-2	18
O=C(Nc1ccccc1)C(=O)Nc1cccnc1	x	33	3	41*	-74
SMILES	GSIS activator	MITF TRPM1 HTS	CFTR F508del cor	Wnt bcat act	Env fusion inh
CC(/C=N/NC(=O)c1cccnc1)=C\c1ccccc1	-7	55	x	35*	-20
CC(C)NC(=O)Nc1cccc2c1O[C@@H](CN(C)Cc1ccc(C(F)(F)F)cc1)[C@H](C)CN([C@@H](C)CO)C2=O	-17	x	0	x	x
CCC1CCCCN1C(=O)CSc1nnc(-c2ccco2)o1 (stereo unspecified)	x	47	x	47*	-1
C[C@H]1CCCCO[C@H](CN(C)S(=O)(=O)c2ccc(Cl)cc2)[C@@H](C)CN([C@@H](C)CO)C(=O)c2cc(NC(=O)Nc3cccc4ccccc34)ccc2O1	10	x	-2	x	-32[16.7 µM]
O=C(CCl)N=c1sccn1Cc1ccc(Cl)cc1Cl	31	-14	-5	0	84*
O=C(Nc1nc2c(s1)CN(Cc1ccccc1)CC2)C1CCC1	-4	100*	6	7	-12
O=C(c1ccccc1)c1cnc(Nc2ccc(Cl)c(Cl)c2)s1	x	x	x	x	-83
CC[C@@]1(C(=O)OC)N[C@H](CN(C)S(=O)(=O)c2ccccc2)[C@@H]2C(=O)N(Cc3ccccc3)C(=O)[C@@H]21	-7	1	-1	-1	u
CC(C)[C@@H]1CC[C@@H](C)C[C@H]1OC[B-](F)(F)F	69*	x	1	-3	-131
CCCC(=O)Nc1ccc2c(c1)OC[C@H](C)N(Cc1ccncc1)C[C@H](C)[C@@H](OC)CN(C)C2=O	3	x	-3	x	x
O=C(/C=C(\Nc1cc(Cl)c(F)c(Cl)c1)c1ccccc1)c1ccccc1	157*	x	-4	15	11
O=C(C[C@@H]1CC[C@H](NC(=O)c2cccnc2)[C@@H](CO)O1)NCc1ccncn1	7	x	0	x	-109[16.7 µM]
O=C(Nc1ccc(F)cc1)N1CC(=O)N2[C@H](CO)[C@H](c3ccc(-c4ccc(F)cc4)cc3)[C@H]2C1	-22	x	0	x	x
Cc1ccc(S(=O)(=O)NCC[C@@H]2CC[C@@H](NC(=O)Nc3ccccc3F)[C@@H](CO)O2)cc1	6	x	4	x	-4[16.7 µM]
CCC(=O)Nc1cc(NC(=O)CSc2ncc(-c3ccc(F)cc3)n2Cc2ccco2)ccc1C	x	78	x	38*	-245
CC(C)c1ccc(/C=N/Nc2ccc(C(=O)O)cc2)cc1	-5	-67	-1	-26	66*
CN1CCN(/N=C/c2ccc(N(c3ccccc3)c3ccccc3)cc2)CC1	13	13	-1	0	27
Nc1c(C(=O)N2CCCCC2)sc2nc3c(cc12)CCCC3	-8	80	-1	-2	-63
CC(C)NC(=O)C1(C)CN(S(C)(=O)=O)CC(=O)N1CCCN1CCOCC1 (stereo unspecified)	44*	x	2	-1	-12
Cc1cc(C)cc(N(C(=O)Cc2cccs2)C(C(=O)NC2CCCCC2)c2ccccn2)c1 (stereo unspecified)	x	4	x	x	119*
O=C(CSc1nnc(CNc2ccc(F)cc2)o1)N1CCN(C(=O)c2ccco2)CC1	x	-9	x	x	x
CC(C)NC(=O)N[C@@H]1CC[C@H](CCNC(=O)C2CCCC2)O[C@@H]1CO	-1	x	-1	x	-7[16.7 µM]
O=C(Nc1ccc(F)cc1Cl)c1ccc2c(=O)n3c(nc2c1)CCCCC3	x	55	x	x	x
CC1(C)Cc2c(c(N3CCOCC3)nc3sc(C(=O)Nc4ccccc4)c(N)c23)CO1	-5	11	1	34*	-55

Assay outcomes: PubChem, Broad Institute
